Screening results as filed in PubChem.
NS1 inh = inhibitors of influenza NS1 protein function; hit rate 0.4% among 270,000; Potency, µM (series often up to 46.1 µM); further: actives are rising curves; nearly all actives have a fitted effect of over 50% in size
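Recovery from NS1-induced slow growth read by OD600 in budding yeast switched to galactose assay medium (pH 6.0, -URA) at 1:100 dilution. Compound 23 nl per well; the matching strain lacking NS1 serves as control.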
CHX counter = counter-screen hit for Shiga toxin inhibitors, cycloheximide | cell reporter, cycloheximide protein synthesis inhibition counterscreen | max response, % | hit rate 12% among 300,000 | AID 2314; in the data active means max response mostly above about 13%, no sharp cut-off; inactive means mostly below about 14%; further: read at 38.3 µM for the half of the compounds with a filed dose
SARS PLP yeast = SARS-CoV PLP inhibition in yeast; S. cerevisiae expressing SARS-CoV PLpro, growth rescue; Potency, µM (highest dose often 32.9 µM), most hits filed as activators; hit rate 0.19% among 330,000; further: nearly all actives have a fitted effect of over 55% in size
Shiga inhibitor = blocks Shiga toxin action in Vero cells; Vero cells, Shiga toxin protein synthesis inhibition reporter; inhibition, % at 38.7 µM; hit rate 9.2% among 290,000; in the data active means inhibition mostly above about 28%, no sharp cut-off; inactive means mostly below about 43%
Pf growth 96h = inhibits malaria parasite growth, 96 h | AID 504834 | P. falciparum luciferase reporter growth, 96 h | hit rate 6.9% among 320,000 | Potency, µM (doses to about 28.7 µM), hits mostly inhibitors; active means well fitted inhibition curve with a large enough effect; inconclusive means small, poorly fitted or top-dose-only effect, or another doubt; inactive means no such curve, though single readings can be large or run the other way
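Infected RBCs, 2% Hct / 0.05% parasitemia final; luciferase-reporter P. falciparum; cpd 96 h, 37 C, 5% CO2; luciferase detection reagent; luminescence.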
Pf growth 48h = inhibits P. falciparum growth in the first generation, 48 h; hit rate 5.9% among 310,000; P. falciparum luciferase growth in erythrocytes, 48 h; AID 504832; Potency, µM (titrated, usually from 28.7 µM), most hits filed as inhibitors; active means well fitted inhibition curve with a large enough effect; inconclusive means small, poorly fitted or top-dose-only effect, or another doubt; inactive means no such curve, though single readings can be large or run the other way
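Growth was read as firefly luciferase luminescence after a 48 h, 37 C, 5% CO2 exposure of compounds to reporter-bearing P. falciparum cultures (0.1% parasitemia, 2% hematocrit final) in Albumax-supplemented RPMI 1640.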
Large screens that a line does not name were inactive. An excerpt weighted towards active compounds, which were near 21% of everything screened. Unless noted, the call rests on the fitted dose curve.

O=C(Nc1cc(C(F)(F)F)ccc1Cl)C(Sc1nnc(-c2cccs2)o1)c1ccccc1 (stereo not drawn)	CHX counter 15, Shiga inhibitor 33
Brc1ccc(/C=N/Nc2ccccc2)cc1	CHX counter 43, Shiga inhibitor 60
CC1CCN(C(=O)C2CC(c3ccc(F)cc3)=NO2)CC1 (stereo not drawn)	CHX counter 36.4, Shiga inhibitor 98.0 (no result: Pf growth 96h)
Cc1ccc(S(=O)(=O)/N=C2/C=C(Sc3ncn[nH]3)C(=O)c3ccccc32)cc1	CHX counter 33.0, Pf growth 48h 1.47µM
COC(=O)c1c(C)[nH]c(C)c1-c1ccccc1Cl	none
C[C@@H](NC(=O)Cn1ccc(NC(=O)OCc2ccccc2)nc1=O)c1cccc2ccccc12	none (no result: NS1 inh, CHX counter, Shiga inhibitor)
CS(=O)(=O)c1ccccc1C(=O)Nc1ccc(-c2nc3ccccc3o2)cc1	CHX counter 31.5, Shiga inhibitor 65.0, Pf growth 96h inconclusive
COc1ccc(Cl)cc1Nc1nc2ccc(C)cc2n2cnnc12	Pf growth 48h inconclusive
COC(=O)c1cc(OC)c(OC)cc1NC(=S)N1CCN(C/C=C/c2ccccc2)CC1	Pf growth 48h inconclusive
CNC(=O)c1cc(C)c(-c2ccccc2)s1	CHX counter 45.7, Pf growth 48h inconclusive (no result: Pf growth 96h)
Cc1ccc(S(=O)(=O)NNC(=S)Nc2ccccc2)cc1	CHX counter 23 (no result: Pf growth 96h)
CSCCC(NC(=O)c1ccco1)C(=O)N1CCN(C(c2ccccc2)c2ccccc2)CC1 (stereo not drawn)	Pf growth 96h 2.1µM, Pf growth 48h 8.3µM (no result: NS1 inh, CHX counter, Shiga inhibitor)
COc1cccc(/C=N/NC(=O)c2[nH]nc3c2CCc2ccccc2-3)c1	none
COc1ccc2c(c1OC)C(=O)N1c3ccccc3C(=O)N(c3ccccc3)C21 (stereo not drawn)	Pf growth 96h 10µM, Pf growth 48h 13µM
CCC12CN3CCN(CC(C3)/C1=N\NC(=O)c1ccc(C(C)(C)C)cc1)C2	none
COc1ccc(OC)c(-n2nnnc2SCC(=O)N2CCN(C(=O)c3ccco3)CC2)c1	Pf growth 96h inconclusive
COc1cc2c(cc1OC)C(C)N(C(=O)c1cc3c(s1)-c1ccccc1OC3)CC2 (stereo not drawn)	NS1 inh inconclusive
COc1cccc(-c2nn(C)c3sc(C(=O)NCCCN(C)Cc4ccccc4)cc23)c1	Pf growth 48h 2.1µM
Cc1ccc(NC(=O)C(c2ccccc2)C2CCCC2)cc1 (stereo not drawn)	Pf growth 96h inconclusive
O=C1c2ccccc2C(O)(c2ccccc2)N1CCc1ccccc1 (stereo not drawn)	Pf growth 96h inconclusive, Pf growth 48h inconclusive
COc1ccc(NC(=O)Nc2ccc3c(c2)CCC3)cc1OC	CHX counter 17, Pf growth 96h inconclusive
Cc1ccc(S(=O)(=O)Cn2nnnc2C(CC(C)C)N2CCN(C)CC2)cc1 (stereo not drawn)	Pf growth 48h inconclusive
O=C(Nc1ccc(N2CCCCC2)c(Cl)c1)c1ccc(N2CCOCC2)c([N+](=O)[O-])c1	Pf growth 96h inconclusive, Pf growth 48h 5.2µM
CC[C@H](C)[C@H](NC(=O)[C@H](Cc1ccc(O)cc1)NC(=O)[C@H](Cc1cnc[nH]1)NC(=O)[C@H](CCCNC(=N)N)NC(=O)[C@H](CC(C)C)NC(=O)[C@H](C)NC(=O)[C@@H](N)CO)C(=O)N[C@@H](CC(N)=O)C(=O)N[C@@H](CC(C)C)C(=O)N[C@H](C(=O)N[C@H](C(=O)N[C@@H](CCCNC(=N)N)C(=O)N[C@@H](CCC(N)=O)C(=O)N[C@@H](CCCNC(=N)N)C(=O)N[C@@H](Cc1ccc(O)cc1)C(N)=O)[C@@H](C)O)[C@@H](C)CC	none (no result: NS1 inh, SARS PLP yeast, Pf growth 96h, Pf growth 48h)
Cc1cc(C)n(-c2ccc(C(=O)Nc3sccc3C(N)=O)cc2)n1	CHX counter 35, Shiga inhibitor 47 (no result: Pf growth 48h)
COc1ccccc1-c1sc2cc3c(cc2c1C#CC1(O)CCCCC1)OCO3	Pf growth 96h 4.65µM, Pf growth 48h inconclusive (no result: NS1 inh, CHX counter, Shiga inhibitor)
Cc1oc(-c2cccc(Cl)c2)nc1CN1CCC(C(=O)NCc2cccnc2)CC1	Pf growth 48h 2.6µM
O=C(NCCc1ccc(S(=O)(=O)N2CCCC2)cc1)c1cccs1	none
CCN(CC)S(=O)(=O)c1ccc(-c2nnc(SCC(=O)Nc3nc(C)cs3)o2)cc1	none (no result: Pf growth 48h)
Cc1cc(C)nc(N/N=C/c2ccccc2OCc2cccc(Br)c2)n1	CHX counter 14, Pf growth 96h inconclusive
O=C(Nc1nc2ccccc2[nH]1)c1ccc(Cl)c([N+](=O)[O-])c1	CHX counter 37, Shiga inhibitor 116 (no result: NS1 inh)
Cc1ccc(NC(=O)CCC(=O)N/N=C/c2ccc([N+](=O)[O-])o2)cc1C	Pf growth 96h 1.9µM, Pf growth 48h 7.4µM
CCn1c(=O)n(CC)c2cc(N3CCCC3)c(NC(=O)c3ccc(C)cc3)cc21	Pf growth 96h inconclusive
CC(C)N=C1NN=C(c2cccs2)C(CC(=O)O)S1 (stereo not drawn)	none
CC(OC(=O)c1cccc(-n2cnnn2)c1)C(=O)Nc1ccc(F)cc1 (stereo not drawn)	none
CC(=O)N1CCN(c2ccc(NC(=O)c3ccc(N4CCCC4)c([N+](=O)[O-])c3)cc2Cl)CC1	Pf growth 96h inconclusive, Pf growth 48h 12µM
COc1cc(OC)cc(C(=O)NC(C(=O)N2CCc3ccccc3C2)C(C)C)c1 (stereo not drawn)	Pf growth 96h inconclusive, Pf growth 48h inconclusive
C=CCn1c(O)c(/C(C)=N/NC(=S)Nc2ccccc2)c(=O)[nH]c1=O	CHX counter 27, Shiga inhibitor 60, Pf growth 96h inconclusive
Cc1ccccc1N1CCN(C2CCCN(C(=O)c3cc(CC(C)C)nn3C)C2)CC1 (stereo not drawn)	Pf growth 96h inconclusive, Pf growth 48h inconclusive
Cc1nc(NC(=O)C2CC3CCCC(C2)C3=O)sc1C (stereo not drawn)	CHX counter 47, Shiga inhibitor active
COc1ccc(NC(=O)c2cncc(Br)c2)c(S(=O)(=O)N2CCOCC2)c1	Pf growth 96h 10.4µM, Pf growth 48h inconclusive
O=S1(=O)CCOC(CO)CN1Cc1ccc(Cl)c(Cl)c1 (stereo not drawn)	none (no result: NS1 inh, CHX counter, Shiga inhibitor, Pf growth 96h, Pf growth 48h)
Cc1ccc2nc(N/N=C\c3cccc(C)n3)cc(C)c2c1	none (no result: CHX counter, SARS PLP yeast, Shiga inhibitor, Pf growth 96h, Pf growth 48h)
C#CCOCCOCCOCCNc1nc(N2CCN(C(=O)[C@H]([C@@H](C)CC)n3cc([C@@H](N)CO)nn3)CC2)nc(N2CCN(C(=O)[C@H](Cc3cc4ccccc4[nH]3)n3cc([C@@H](N)Cc4ccc(O)cc4)nn3)CC2)n1	Pf growth 96h 2.9µM
CC(C)=CC(=O)OCC(=O)Nc1ccc(Cl)cn1	CHX counter 19 (no result: Pf growth 96h)
c1ccc(-c2ccc(-c3cn4c(n3)CCC4)cc2)cc1	CHX counter 37, Shiga inhibitor 58 (no result: Pf growth 48h)
O=S(=O)(NCc1ccccc1)c1cccc(S(=O)(=O)N2CCOCC2)c1	Pf growth 96h 0.059µM (no result: Pf growth 48h)
CCN(C(=O)COC(=O)c1ccc2c(c1)OCO2)c1ccc(F)cc1	none (no result: NS1 inh, CHX counter, Shiga inhibitor, Pf growth 96h, Pf growth 48h)
COc1ccc(-c2nn(-c3ccccc3)cc2/C=N/Nc2ccccn2)cc1	Pf growth 96h inconclusive, Pf growth 48h inconclusive
CC/C(=N\n1nnnc1Nc1ccccc1)c1ccccc1	Pf growth 48h 10µM
Cc1ccc(-c2n[nH]c(=S)n2/N=C/c2c(C)[nH]n(-c3ccccc3)c2=O)cc1	none (no result: NS1 inh)
Cn1c(Cc2ccccc2)nnc1SCC(=O)Nc1ccccc1N1CCOCC1	none
CCOC(=O)c1ccccc1Nc1cc(C)nc2nc(-c3ccco3)nn12	none (no result: NS1 inh, SARS PLP yeast, Pf growth 96h, Pf growth 48h)
O=C(c1ccccc1)C(c1ccccc1)c1ccccc1	Pf growth 96h inconclusive, Pf growth 48h inconclusive (no result: NS1 inh, CHX counter, Shiga inhibitor)
CCC(CC)C(=O)c1c[nH]c(C(=O)OC)c1	none
CCOC(=O)C1CCN(C(=O)CN2C(=O)COc3ccc(C(C)(C)C)cc32)CC1	Pf growth 96h 10µM
